Assay results as given in a collection of fitness landscapes (doi:10.1126/science.1257360).
The full ranking holds about 140,000 sequences; the median of “enrichment ratio after two sorts for PhoP signalling” is about 0, and the highest 2% start at about 11. The sample as a whole holds a higher share of the highest values than the screen did.

B1: PhoQ; a variant is named by its letters at X, in order, P23837 (parent)
chain: MKKLLRLFFPLSLRVRFLLATAAVVLVLSLAYGMVALIGYSVSFDKTTFRLLRGESNLFYTLAKWENNKLHVELPENIDKQSPTMTLIYDENGQLLWAQRDVPWLMKMIQPDWLKSNGFHEIEADVNDTSLLLSGDHSIQQQLQEVREDDDDAEMTHSVAVNVYPATSRMPKLTIVVVDTIPVELKSSYMVWSWFIYVLSANLLLVIPLLWVAAWWSLRPIEALAKEVRELEEHNRELLNPATTRELTSLVRNLNRLLKSERERYDKYRTTLTDLTHSLKTPLXXLQXXLRSLRSEKMSVSDAEPVMLEQISRISQQIGYYLHRASMRGGTLLSRELHPVAPLLDNLTSALNKVYQRKGVNISLDISPEISFVGEQNDFVEVMGNVLDNACKYCLEFVEISARQTDEHLYIVVEDDGPGIPLSKREVIFDRGQRVDTLRPGQGVGLAVAREITEQYEGKIVAGESMLGGARMEVIFGRQHSAPKDE

Variants of: B1
Assay: enrichment ratio after two sorts for PhoP signalling (ratio (wild type AVST 3.29)); higher = more functional
Details: with PhoP (E. coli)

Variant | enrichment ratio
NTFT | ≤ 0.25
DACN | ≤ 0.25
YKFT | ≤ 0.25
VRAW | ≤ 0.25
EVCN | ≤ 0.25
PEAM | ≤ 0.25
EYVE | ≤ 0.25
HGYS | ≤ 0.25
QTTN | ≤ 0.25
SFNA | ≤ 0.25
MWTS | ≤ 0.25
PLKT | ≤ 0.25
RNTM | ≤ 0.25
WPSM | ≤ 0.25
DMSE | ≤ 0.25
TMCS | 16.8
TMSE | 15.9
TMGE | 14.8
TMPA | ≤ 0.25
TMKE | 13.6
TMWI | ≤ 0.25
MMSE | ≤ 0.25
TMNE | ≤ 0.25
NHGE | ≤ 0.25

Variant | enrichment ratio
THGE | ≤ 0.25
NMKE | ≤ 0.25
DFCK | ≤ 0.25
IFAG | ≤ 0.25
ECNL | ≤ 0.25
KFQG | ≤ 0.25
GWTL | ≤ 0.25
DYTL | ≤ 0.25
YESY | ≤ 0.25
RHIC | 0.278
ATKV | ≤ 0.25
IHFF | ≤ 0.25
YYCV | ≤ 0.25
TMCT | 19.5
NMCT | ≤ 0.25
TMCA | 8.5
DMCT | ≤ 0.25
TMCI | 12.4
TMCK | 3.91
YSWE | ≤ 0.25
AFNE | ≤ 0.25
WHNP | ≤ 0.25
SEAG | 12.1
SPAG | ≤ 0.25

Variant | enrichment ratio
KYAG | ≤ 0.25
SFAG | 0.768
STAG | 9.55
SAAG | 14.1
SAVG | 0.763
DPAG | ≤ 0.25
SQAG | 25.9
RRVI | ≤ 0.25
FDPS | ≤ 0.25
DHTW | ≤ 0.25
SYEG | ≤ 0.25
DPMG | ≤ 0.25
SYMG | 12.5
STMG | 9.85
SYIG | 11.3
SYHG | ≤ 0.25
SQMG | 20.8
SDIG | ≤ 0.25
KYIG | ≤ 0.25
WYLE | ≤ 0.25
LKTQ | ≤ 0.25
HHMC | ≤ 0.25
FFEW | ≤ 0.25
SADI | ≤ 0.25

Variant | enrichment ratio
SNGG | 7.77
TNLA | 8.08
RGND | ≤ 0.25
NQNG | ≤ 0.25
IQNG | ≤ 0.25
TGNG | 23.3
PGNG | ≤ 0.25
AQNG | 28.2
NGNG | ≤ 0.25
VKSA | ≤ 0.25
NIRT | ≤ 0.25
AVYH | 0.253
INLE | ≤ 0.25
KYTL | ≤ 0.25
SITL | 18.5
GMTL | 15.2
LTTL | ≤ 0.25
DITL | ≤ 0.25
SSTL | 14
TTTL | 13.4
SFTL | 1.44
CTTL | ≤ 0.25
FVTL | 1.5
GVTL | 8.09

Variant | enrichment ratio
SRTL | 0.897
MWFH | ≤ 0.25
PGWI | ≤ 0.25
ESFA | ≤ 0.25
HNYP | ≤ 0.25
MKHE | ≤ 0.25
GLGE | ≤ 0.25
GQQP | ≤ 0.25
FLMS | ≤ 0.25
ANVH | ≤ 0.25
TNTL | 14
SNTL | 14.6
WNTL | ≤ 0.25
TWTL | ≤ 0.25
IQTL | ≤ 0.25
GNTL | 6.85
FQTL | 1.49
FTTL | 3.67
GTTL | 11.7
SQTL | 12.3
MNTL | 3.28
QCRR | ≤ 0.25
NVGP | ≤ 0.25
SGTL | 7.51

Variant | enrichment ratio
WPCQ | ≤ 0.25
HKKN | ≤ 0.25
PVRE | ≤ 0.25
NYRG | ≤ 0.25
SCTL | 14.2
SVWL | ≤ 0.25
FCTL | ≤ 0.25
KFTL | ≤ 0.25
SVTL | 12.2
PLTL | ≤ 0.25
TCTL | 20.7
WLTL | 0.379
VCTL | 6.03
SLTL | 15.2
KCTL | ≤ 0.25
EAPT | ≤ 0.25
TVGM | 10.4
MWTK | ≤ 0.25
AEKL | ≤ 0.25
ARYC | ≤ 0.25
ESWQ | ≤ 0.25
HSSR | ≤ 0.25
LRFQ | ≤ 0.25
QETL | ≤ 0.25

Variant | enrichment ratio
YTTL | 3.18
TLTL | 14.1
NETL | ≤ 0.25
ITTL | 0.464
FLTL | 0.273
VLTL | 3.19
SETL | 14.8
STTL | 16.6
MHRQ | ≤ 0.25
GSPC | ≤ 0.25
QHLF | ≤ 0.25
RLFC | ≤ 0.25
NYDD | ≤ 0.25
RDCN | ≤ 0.25
EACS | ≤ 0.25
MLAN | ≤ 0.25
MEYQ | ≤ 0.25
NCYQ | ≤ 0.25
MLYQ | 18.8
KCYQ | ≤ 0.25
MLYD | ≤ 0.25
MCYQ | 17.2
MADQ | ≤ 0.25
VHFE | ≤ 0.25

Variant | enrichment ratio
ESLL | 0.525
ELNQ | ≤ 0.25
MNMI | 4
LNML | 2.48
GNML | 12.2
GQML | 7.95
YNML | 13.9
GIML | 8.24
VGML | 8.33
MNML | 24.9
YNSK | ≤ 0.25
YNNL | ≤ 0.25
TNML | 1.41
GGML | 15.7
SKFF | ≤ 0.25
ALTN | 7.81
SRAG | ≤ 0.25
IRNN | ≤ 0.25
KMTD | ≤ 0.25
DIIE | ≤ 0.25
HEPC | ≤ 0.25
YNTI | ≤ 0.25
GRQY | ≤ 0.25
HGML | 21.6

Variant | enrichment ratio
HFML | ≤ 0.25
VNSK | ≤ 0.25
NGML | ≤ 0.25
TGML | 12.2
RGML | ≤ 0.25
MVML | 11.9
MVCL | 4.31
VNML | 14.6
HIML | ≤ 0.25
VNNL | ≤ 0.25
MVPL | ≤ 0.25
YQHI | ≤ 0.25
FWLA | ≤ 0.25
TCLH | 1.39
SHYK | ≤ 0.25
DMSQ | ≤ 0.25
IDIQ | ≤ 0.25
RRTP | ≤ 0.25
MAIN | ≤ 0.25
GTWQ | ≤ 0.25
EFQI | ≤ 0.25
FGML | 22.9
QGML | 6.23
GCML | 3.33

Variant | enrichment ratio
GYML | ≤ 0.25
PVML | ≤ 0.25
GVML | 13.4
GTML | 12.6
PWML | ≤ 0.25
FGDL | ≤ 0.25
SCGR | ≤ 0.25
GTVR | ≤ 0.25
SFSS | ≤ 0.25
VDHN | ≤ 0.25
ILLE | ≤ 0.25
DHMC | ≤ 0.25
FYNT | ≤ 0.25
ANLF | 10.7
KIQT | ≤ 0.25
ISLD | ≤ 0.25
ETRK | ≤ 0.25
RGAM | ≤ 0.25
THAM | 18.6
VRAM | ≤ 0.25
NGAM | ≤ 0.25
TRAM | 15.1
QGWM | 9.7
NHAM | ≤ 0.25

Variant | enrichment ratio
QGAM | 13
SRAM | ≤ 0.25
FFAM | ≤ 0.25
SHAM | 8.88
TGAM | 13
EKVL | ≤ 0.25
YQEF | ≤ 0.25
KAPT | ≤ 0.25
IGGQ | ≤ 0.25
LTAM | ≤ 0.25
KDAM | ≤ 0.25
TFTM | 3.86
GGAM | 18.2
TFAM | 18.6
TDAM | 17.8
YHAM | ≤ 0.25
NIAM | ≤ 0.25
TFGM | 1.64
LYIW | ≤ 0.25
VRDS | ≤ 0.25
AYMI | 0.272
TKMI | 38.2
ADFA | ≤ 0.25
TDMI | 27.6

Variant | enrichment ratio
TKMG | 7.64
PTMI | ≤ 0.25
LTMI | 0.673
AKMI | 12.8
TDFA | ≤ 0.25
AKMD | ≤ 0.25
ADMI | 12.7
AIMI | 5.72
LVPL | ≤ 0.25
PNNY | ≤ 0.25
WLFH | ≤ 0.25
PLHT | ≤ 0.25
QAAQ | ≤ 0.25
EGTK | ≤ 0.25
APAS | ≤ 0.25
ALRD | ≤ 0.25
KDMK | ≤ 0.25
ALMI | 17.6
ALMD | ≤ 0.25
TDMK | 11.7
LTMK | ≤ 0.25
ALMG | 6.08
ATYI | ≤ 0.25
ATMI | 19.9

Variant | enrichment ratio
ATPA | ≤ 0.25
NVRS | ≤ 0.25
HGKV | ≤ 0.25
KGKP | ≤ 0.25
NFLN | 0.688
AFWR | ≤ 0.25
ASLM | 15.3
KSLF | ≤ 0.25
ADLV | 8.2
ASTS | 9.85
VRLC | ≤ 0.25
ASNS | ≤ 0.25
ASLF | 12.2
NSLF | ≤ 0.25
ASLV | 18.7
ASLC | 16.7
ASHK | ≤ 0.25
ASFM | 6.83
